Where a name gives a salt, the structure may show the parent alone.

This assay deals with Saccharomyces cerevisiae. In words: fraction of cells in G1 phase (DNA content, flow cytometry); higher = more cells with unreplicated DNA (G1 delay). The following applies: temperature: 30 C; YPD; JTY2953 pdr5 snq2 (sensitized); drug added to: cultures diluted from stationary phase; 6-7 h. The procedure, abridged:
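S. cerevisiae in YPD at 30°C was treated with library drugs, with DMSO-only wells as reference. Sensitized JTY2953 cultures diluted 1∶200 from overnight received a final 20 µg/ml and were fixed after 6–7 h; other runs dosed dividing JTY2953 (fixed 6 h later) or BY4741 (4.33 h later). Ethanol-fixed cells were stained with SYTOX Green and 10,000 events read by flow cytometry. G1 fraction is the Dean-Jett-Fox G1 peak area over G1 plus G2/M areas.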
For the compound `C[C@]12CC[C@@H]3c4ccc(O)cc4CC[C@H]3[C@@H]1C[C@@H](O)[C@@H]2O` [Estriol] (69.3505 µM), the “fraction of cells in G1 phase” value worked out at 0.535.

Take `CN(C)C(=N)NC(=N)N` [Metformin] (154.84 µM): the “fraction of cells in G1 phase” value was determined as 0.516.

Take `C#Cc1cccc(Nc2ncnc3cc(OCCOC)c(OCCOC)cc23)c1` [Erlotinib] (50.8329 µM): the “fraction of cells in G1 phase” value came out at 0.527.

As for `Cc1[nH]c(=O)c(C#N)cc1-c1ccncc1` [Milrinone] (94.6857 µM), the “fraction of cells in G1 phase” value is 0.482.

As to `CC(=O)O[C@]1(C(C)=O)CC[C@H]2[C@@H]3C=C(C)C4=CC(=O)CC[C@]4(C)[C@H]3CC[C@@]21C` [Megestrol acetate] (52.0129 µM), the “fraction of cells in G1 phase” value amounted to 0.575.

On to `CCC1(c2ccccc2)NC(=O)N(C)C1=O` (stereo not drawn) [Mephenytoin] (91.6348 µM), for which the “fraction of cells in G1 phase” value was 0.522.

In the case of `CN/C(=N\CCSCc1nc[nH]c1C)NC#N` [Cimetidine] (79.2571 µM), the “fraction of cells in G1 phase” value was found to be 0.5.

For the compound `Nc1nnc(-c2cccc(Cl)c2Cl)c(N)n1` [Lamotrigine] (78.0958 µM), the “fraction of cells in G1 phase” value came to 0.493.

Regarding `COC(=O)Nc1nc2cc([S+]([O-])c3ccccc3)ccc2[nH]1` (stereo not drawn) [Oxfendazole] (63.421 µM), the “fraction of cells in G1 phase” value was 0.536.

Turning to `CN(C)CCN1C(=O)c2ccccc2N(C)c2ccccc21` [Dibenzepine HCl] (67.7077 µM), the “fraction of cells in G1 phase” value worked out at 0.479.

With `CC(C)Cc1ccc(C(C)C(=O)O)cc1` (stereo not drawn) [Ibuprofen] (96.9522 µM), the “fraction of cells in G1 phase” value was found to be 0.575.

For the compound `COc1c(C)c2c(c(O)c1C/C=C(\C)CCC(=O)OCCN1CCOCC1)C(=O)OC2` [Mycophenolate mofetil] (46.1355 µM), the “fraction of cells in G1 phase” value was 0.513.

Consider `C[C@@H]1C[C@H]2[C@@H]3CCC4=CC(=O)C=C[C@]4(C)[C@@]3(F)[C@@H](O)C[C@]2(C)[C@@]1(O)C(=O)CO` [Dexamethasone] (50.9591 µM), for which the “fraction of cells in G1 phase” value turned out to be 0.504.

The values above are taken from the supplement of paper PMC3342239.
